Measured values taken from PubChem BioAssay (Tox21).
Inconclusive results are not listed. Activity calls are given as the source filed them. Calls come from the whole dose curve; as a rule, active = well fitted curve in the direction sought with a large enough effect in the repeat runs; inconclusive = weak or mixed curves; inactive = no such curve, though single readings can be large; an effect the other way counts as inactive or inconclusive.

Assays:
[1] = molecular target: Cytochrome P450 2D6 (Homo sapiens) (UniProt P10635); experiment: Cytochrome P450 Family 2 Subfamily D Member 6 (CYP2D6) small molecule antagonists: luciferase reporter qHTS assay (AID 1671196); conditions: P450-Glo CYP2D6 enzyme assay, luciferin luminescence, 1 h; series mostly up to 115 µM; note: nearly all actives have a fitted effect of over 50% in size
Sequence of Cytochrome P450 2D6 (Homo sapiens) (P10635 whole entry, looked up): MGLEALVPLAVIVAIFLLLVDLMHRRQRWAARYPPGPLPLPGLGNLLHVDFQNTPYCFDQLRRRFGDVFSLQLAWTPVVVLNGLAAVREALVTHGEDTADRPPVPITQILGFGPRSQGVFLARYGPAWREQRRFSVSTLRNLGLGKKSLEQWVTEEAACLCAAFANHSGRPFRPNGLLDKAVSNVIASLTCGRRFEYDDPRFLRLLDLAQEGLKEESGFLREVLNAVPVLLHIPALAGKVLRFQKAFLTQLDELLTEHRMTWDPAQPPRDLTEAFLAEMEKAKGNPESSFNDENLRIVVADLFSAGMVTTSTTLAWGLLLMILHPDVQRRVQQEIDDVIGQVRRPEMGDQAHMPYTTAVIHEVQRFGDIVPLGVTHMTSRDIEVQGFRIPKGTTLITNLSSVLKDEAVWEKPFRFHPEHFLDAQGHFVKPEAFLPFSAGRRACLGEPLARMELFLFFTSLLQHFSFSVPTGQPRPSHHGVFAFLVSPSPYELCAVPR
Summary of the method: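 Inhibition of CYP2D6 was gauged by loss of luminescence, since light produced tracks the luciferin generated from a proluciferin substrate. A 10 min room-temperature preincubation preceded 1 h NADPH-supported turnover.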

[2] = molecular target: Cytochrome P450 2C19 (Homo sapiens) (UniProt P33261); experiment: Cytochrome P450 Family 2 Subfamily C Member 19 (CYP2C19) small molecule antagonists: luciferase reporter qHTS assay (AID 1671197); conditions: P450-Glo CYP2C19 enzyme, luciferin luminescence, 1 h; series mostly up to 115 µM; note: nearly all actives have a fitted effect of over 65% in size
Sequence of Cytochrome P450 2C19 (Homo sapiens) (P33261 whole entry, looked up): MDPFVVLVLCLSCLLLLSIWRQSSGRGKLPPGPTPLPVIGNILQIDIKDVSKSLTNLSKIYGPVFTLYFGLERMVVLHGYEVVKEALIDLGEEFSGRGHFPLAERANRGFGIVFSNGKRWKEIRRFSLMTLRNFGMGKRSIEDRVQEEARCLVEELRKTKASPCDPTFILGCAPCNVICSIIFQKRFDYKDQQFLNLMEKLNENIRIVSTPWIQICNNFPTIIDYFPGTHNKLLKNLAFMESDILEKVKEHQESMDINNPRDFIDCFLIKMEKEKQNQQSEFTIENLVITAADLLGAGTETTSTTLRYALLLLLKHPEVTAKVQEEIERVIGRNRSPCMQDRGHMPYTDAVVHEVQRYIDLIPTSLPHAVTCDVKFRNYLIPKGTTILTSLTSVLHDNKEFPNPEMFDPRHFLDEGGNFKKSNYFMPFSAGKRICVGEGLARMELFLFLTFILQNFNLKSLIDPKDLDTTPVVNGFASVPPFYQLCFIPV
Summary of the method: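 First, compounds are pinned into enzyme-substrate mix and held 10 min at room temperature. Second, NADPH regeneration solution is added and plates incubate 1 h at 37C. Third, detection reagent is added and luminescence read after 20 min.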

[3] = molecular target: Cytochrome P450 2C9 (Homo sapiens) (UniProt P11712); experiment: Cytochrome P450 Family 2 Subfamily C Member 9 (CYP2C9) small molecule antagonists: luciferase reporter qHTS assay (AID 1671198); conditions: P450-Glo CYP2C9 enzyme assay, luciferin luminescence; series mostly up to 115 µM; note: nearly all actives have a fitted effect of over 50% in size
Sequence of Cytochrome P450 2C9 (Homo sapiens) (P11712 whole entry, looked up): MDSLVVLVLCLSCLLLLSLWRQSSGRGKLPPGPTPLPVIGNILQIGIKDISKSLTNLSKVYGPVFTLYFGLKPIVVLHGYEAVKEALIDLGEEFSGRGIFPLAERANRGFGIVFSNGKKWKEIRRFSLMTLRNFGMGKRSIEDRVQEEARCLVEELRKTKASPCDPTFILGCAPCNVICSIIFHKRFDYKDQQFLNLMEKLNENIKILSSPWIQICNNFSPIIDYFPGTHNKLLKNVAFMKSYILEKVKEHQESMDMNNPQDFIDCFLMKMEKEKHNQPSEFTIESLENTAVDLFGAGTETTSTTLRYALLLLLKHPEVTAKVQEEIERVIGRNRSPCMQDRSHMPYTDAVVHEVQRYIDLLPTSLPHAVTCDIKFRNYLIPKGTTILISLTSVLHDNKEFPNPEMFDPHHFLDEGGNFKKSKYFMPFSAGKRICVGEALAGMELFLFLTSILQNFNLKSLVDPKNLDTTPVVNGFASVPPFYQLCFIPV
Summary of the method: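 CYP2C9 activity was measured with a P450-Glo proluciferin substrate. Enzyme–substrate mix was held with compound for 10 min at room temperature, then NADPH regeneration solution was added for 1 h at 37C. Luciferin product was read as luminescence.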

[4] = molecular target: Cytochrome P450 1A2 (Homo sapiens) (UniProt P05177); experiment: Cytochrome P450 Family 1 Subfamily A Member 2 (CYP1A2) small molecule antagonists: luciferase reporter qHTS assay (AID 1671199); conditions: P450-Glo CYP1A2 enzyme, luciferin luminescence, 1 h; series mostly up to 53 µM; note: nearly all actives have a fitted effect of over 50% in size
Sequence of Cytochrome P450 1A2 (Homo sapiens) (P05177 whole entry, looked up): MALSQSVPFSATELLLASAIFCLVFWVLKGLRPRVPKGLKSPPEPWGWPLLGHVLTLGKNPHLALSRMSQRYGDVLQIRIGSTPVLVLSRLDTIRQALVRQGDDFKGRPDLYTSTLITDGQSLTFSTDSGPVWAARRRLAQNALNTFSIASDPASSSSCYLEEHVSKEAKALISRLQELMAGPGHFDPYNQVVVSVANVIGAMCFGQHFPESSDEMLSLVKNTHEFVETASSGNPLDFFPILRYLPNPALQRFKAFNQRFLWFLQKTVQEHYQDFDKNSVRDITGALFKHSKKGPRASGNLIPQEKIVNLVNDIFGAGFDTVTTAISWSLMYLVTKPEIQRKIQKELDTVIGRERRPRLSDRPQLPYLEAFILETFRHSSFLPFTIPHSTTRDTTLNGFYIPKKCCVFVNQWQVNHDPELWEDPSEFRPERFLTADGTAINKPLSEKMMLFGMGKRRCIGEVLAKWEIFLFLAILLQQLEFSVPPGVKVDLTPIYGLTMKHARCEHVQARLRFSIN
Summary of the method: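 Signal from luciferin formed by CYP1A2 from a proluciferin substrate is read as luminescence, expressed in relative luminescence units. Compounds sit with enzyme 10 min, NADPH-driven reaction runs 1 h, all at room temperature.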

[5] = molecular target: Voltage-gated inwardly rectifying potassium channel KCNH2 (Homo sapiens) (UniProt Q12809); experiment: Human Ether-a-go-go-Related Gene (hERG) channel small molecule antagonists: fluorescence cell-based qHTS assay (AID 1671200); conditions: hERG-U2OS cells, FluxOR thallium flux fluorescence; series mostly up to 76.8 µM; note: nearly all actives have a fitted effect of over 50% in size;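 for activity change, negative = inhibition: hERG-expressing U2OS cells given a thallium stimulus after FluxOR II dye loading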
Sequence of Voltage-gated inwardly rectifying potassium channel KCNH2 (Homo sapiens) (Q12809 whole entry, looked up): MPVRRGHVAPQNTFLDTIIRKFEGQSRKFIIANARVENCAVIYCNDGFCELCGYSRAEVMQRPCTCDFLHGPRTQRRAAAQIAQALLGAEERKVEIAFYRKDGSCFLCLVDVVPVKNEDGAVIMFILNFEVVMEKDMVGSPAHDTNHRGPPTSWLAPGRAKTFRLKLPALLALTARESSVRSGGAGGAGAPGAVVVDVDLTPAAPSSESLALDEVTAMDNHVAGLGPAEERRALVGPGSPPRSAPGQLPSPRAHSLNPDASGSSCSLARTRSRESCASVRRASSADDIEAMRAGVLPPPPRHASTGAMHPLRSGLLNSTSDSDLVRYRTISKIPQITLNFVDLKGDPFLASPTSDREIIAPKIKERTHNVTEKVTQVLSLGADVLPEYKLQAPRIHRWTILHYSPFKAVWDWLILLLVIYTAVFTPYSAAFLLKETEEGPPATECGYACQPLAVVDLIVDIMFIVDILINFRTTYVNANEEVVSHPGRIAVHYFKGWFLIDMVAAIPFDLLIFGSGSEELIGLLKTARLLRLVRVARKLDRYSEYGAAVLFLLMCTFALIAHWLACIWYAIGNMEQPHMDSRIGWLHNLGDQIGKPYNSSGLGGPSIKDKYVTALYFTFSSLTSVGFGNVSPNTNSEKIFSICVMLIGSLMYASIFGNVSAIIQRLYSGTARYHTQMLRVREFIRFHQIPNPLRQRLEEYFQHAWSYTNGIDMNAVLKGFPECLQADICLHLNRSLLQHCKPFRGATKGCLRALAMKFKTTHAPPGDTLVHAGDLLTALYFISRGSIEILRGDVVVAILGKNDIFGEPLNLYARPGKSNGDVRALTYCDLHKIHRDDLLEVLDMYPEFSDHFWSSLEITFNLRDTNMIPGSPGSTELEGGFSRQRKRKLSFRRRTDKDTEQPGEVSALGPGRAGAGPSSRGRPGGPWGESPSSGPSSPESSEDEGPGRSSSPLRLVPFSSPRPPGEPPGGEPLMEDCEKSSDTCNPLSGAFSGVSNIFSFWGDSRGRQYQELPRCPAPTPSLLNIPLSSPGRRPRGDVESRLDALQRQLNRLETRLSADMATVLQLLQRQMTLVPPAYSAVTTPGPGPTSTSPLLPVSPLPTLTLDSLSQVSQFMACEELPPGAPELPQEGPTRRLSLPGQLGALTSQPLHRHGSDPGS
Summary of the method: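 First, 1000 cells per well are seeded and cultured overnight at 37 C. Next, FluxOR II dye is loaded for 1 h at room temperature, protected from light. After 10 more minutes, stimulus is added and fluorescence is read.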

[6] = molecular target: Cytochrome P450 3A4 (Homo sapiens) (UniProt P08684); experiment: Cytochrome P450 Family 3 Subfamily A Member 4 (CYP3A4) small molecule antagonists: luciferase reporter qHTS assay (AID 1671201); conditions: P450-Glo CYP3A4 enzyme, luciferin luminescence, 1 h; series mostly up to 115 µM; note: nearly all actives have a fitted effect of over 50% in size
Sequence of Cytochrome P450 3A4 (Homo sapiens) (P08684 whole entry, looked up): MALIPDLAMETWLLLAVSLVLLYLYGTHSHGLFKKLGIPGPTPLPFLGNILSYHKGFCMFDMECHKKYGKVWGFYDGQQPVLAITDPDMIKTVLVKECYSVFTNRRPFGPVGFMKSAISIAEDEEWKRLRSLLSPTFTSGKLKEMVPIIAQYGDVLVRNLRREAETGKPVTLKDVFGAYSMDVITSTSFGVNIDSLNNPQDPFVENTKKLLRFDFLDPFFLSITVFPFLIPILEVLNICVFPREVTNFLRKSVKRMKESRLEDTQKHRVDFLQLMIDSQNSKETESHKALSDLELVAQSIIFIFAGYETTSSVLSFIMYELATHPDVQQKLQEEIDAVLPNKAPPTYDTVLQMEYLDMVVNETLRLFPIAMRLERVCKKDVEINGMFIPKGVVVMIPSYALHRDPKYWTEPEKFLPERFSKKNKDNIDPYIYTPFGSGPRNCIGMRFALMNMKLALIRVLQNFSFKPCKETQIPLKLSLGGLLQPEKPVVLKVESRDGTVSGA
Summary of the method: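 Enzyme and proluciferin substrate are mixed with test chemicals for 10 min, then NADPH regeneration system drives turnover for 1 h at room temperature. A detection reagent halts the reaction; luminescence after 20 min gives relative activity.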
% is set by controls: 0 for no effect and ±100 for the full control effect; potency is the fitted concentration of half-maximal effect.

CN(C)CCOCCO
inactive: Potency [1] | Potency [2] | Potency [3] | Potency [4] | Potency [5] | Potency [6]

Cc1cccc(OCC(O)CNC(C)(C)C)c1C (configuration not stated)
active: Potency [1] 13.8 µM
inactive: Potency [2] | Potency [3] | Potency [5] | Potency [6]

COc1cc2c(cc1OC)[C@@H]1CC(=O)[C@@H](CC(C)C)CN1CC2
active: Potency [1] 12.3 µM | Potency [2] 7.76 µM | Potency [3] 11 µM
inactive: Potency [5]

CC1(CO)CN(c2ccccc2)NC1=O (configuration not stated)
inactive: Potency [5]
active: Potency [1] 28.3 µM | Potency [2] 20 µM | Potency [3] 25.2 µM | Potency [4] 35.6 µM | Potency [6] 31.7 µM

C=C(C)C1CCC(C)(O)CC1 (configuration not stated)
inactive: Potency [1] | Potency [2] | Potency [3] | Potency [4] | Potency [5] | Potency [6]

CCCCCCCCCCCCCC
inactive: Potency [1] | Potency [2] | Potency [3] | Potency [5] | Potency [6]

O=S(O)(O)=S
inactive: activity change, negative = inhibition [1] -0.0268% [at 10.5 µM] | activity change, negative = inhibition [2] -17.3% [at 10.5 µM] | activity change, negative = inhibition [3] -6.3% [at 10.5 µM] | activity change, negative = inhibition [4] -12.3% [at 10.5 µM] | activity change, negative = inhibition [5] -2.48% [at 6.97 µM] | activity change, negative = inhibition [6] 0.412% [at 10.5 µM]

O=C(O)CCSSCCC(=O)O
inactive: Potency [1] | Potency [2] | Potency [3] | Potency [5] | Potency [6]

Cc1cc(C(C)(C)C)c(O)c(C)c1CC1=NCCN1
inactive: Potency [2] | Potency [3] | Potency [4] | Potency [6]
active: Potency [1] 1.55 µM

CCCCC(CC)COCCO (configuration not stated)
active: Potency [4] 17.8 µM
inactive: Potency [1] | Potency [2] | Potency [3] | Potency [5] | Potency [6]

CCc1ccc(C=O)cc1
inactive: Potency [1] | Potency [2] | Potency [3] | Potency [5] | Potency [6]

CC(C)C[C@H](NC(=O)CNC(=O)[C@H](Cc1ccc(O)cc1)NC(=O)[C@H](CO)NC(=O)[C@H](Cc1c[nH]c2ccccc12)NC(=O)[C@H](Cc1cnc[nH]1)NC(=O)[C@@H]1CCC(=O)N1)C(=O)N[C@@H](CCCN=C(N)N)C(=O)N1CCC[C@H]1C(=O)NCC(N)=O (stereo in doubt)
inactive: Potency [1] | Potency [2] | Potency [3] | Potency [5]

COc1ccc(-c2cc(=O)c3c(O)cc(O[C@@H]4O[C@H](CO[C@@H]5O[C@@H](C)[C@H](O)[C@@H](O)[C@H]5O)[C@@H](O)[C@H](O)[C@H]4O)cc3o2)cc1O
inactive: Potency [1] | Potency [2] | Potency [4] | Potency [5] | Potency [6]

CO[C@@H]1[C@@H](OC(N)=O)[C@@H](O)[C@H](Oc2ccc3c(O)c(NC(=O)c4ccc(O)c(CC=C(C)C)c4)c(=O)oc3c2C)OC1(C)C
active: Potency [3] 11 µM
inactive: Potency [1] | Potency [4] | Potency [5] | Potency [6]

CC(COC(C)(C)C)OCCCO (configuration not stated)
active: Potency [1] 63.3 µM
inactive: Potency [3] | Potency [4] | Potency [5] | Potency [6]

CCCCCCCC/C=C\CCCCCCCC(=O)OCCCC
inactive: activity change, negative = inhibition [1] -8.07% [at 23.6 µM] | activity change, negative = inhibition [2] -24.4% [at 23.6 µM] | Potency [4] | activity change, negative = inhibition [5] -0.621% [at 15.8 µM] | activity change, negative = inhibition [6] -4.05% [at 23.6 µM]

O=C1c2ccccc2C(=O)C1c1ccccc1
inactive: Potency [1] | Potency [3] | Potency [4] | Potency [5] | Potency [6]

OCCN(CCO)c1cccc(Cl)c1
inactive: Potency [1] | Potency [5] | Potency [6]
active: Potency [2] 31.7 µM

CCC(CC)CO
inactive: Potency [1] | Potency [3] | Potency [4] | Potency [5] | Potency [6]

O=C(OCC(COC(=O)c1cccnc1)(COC(=O)c1cccnc1)COC(=O)c1cccnc1)c1cccnc1
inactive: Potency [1] | Potency [2] | Potency [4] | Potency [5]

CN1C(C)(C)CCCC1(C)C
inactive: Potency [2] | Potency [4] | Potency [5] | Potency [6]
active: Potency [1] 2.45 µM

Cc1c(I)c(=O)n(-c2ccccc2)n1C
inactive: Potency [1] | Potency [2] | Potency [4] | Potency [5] | Potency [6]

Nc1ccc([N+](=O)[O-])c(N)c1
active: Potency [1] 7.76 µM | Potency [2] 30.9 µM
inactive: Potency [5] | Potency [6]

CCCN1C[C@H](CSC)C[C@@H]2c3cccc4[nH]cc(c34)C[C@H]21
active: Potency [1] 0.155 µM | Potency [5] 7.56 µM
inactive: Potency [3] | Potency [4]

CCCOC(=O)C(C)O (configuration not stated)
active: Potency [4] 40.8 µM
inactive: Potency [1] | Potency [3] | Potency [5] | Potency [6]

C[C@@H](Oc1ccc(CNC(=O)c2cccnc2Oc2ccc3c(c2)OCO3)c(F)c1)C(=O)O
inactive: Potency [1] | Potency [2] | Potency [4] | Potency [5]

CC(CN)CC(C)(C)CCN (configuration not stated)
active: Potency [1] 11.5 µM | Potency [2] 36.5 µM | Potency [6] 5.16 µM
inactive: Potency [5]
